Here are results for 39 molecules from PubChem BioAssay.

Several values for one entry are separate records, joined by “and”; a condition that tells them apart may be missing. Equal values may be shown once. Values without a mark were called inactive. Activity calls are given as the source filed them.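 The calls were made as follows: active = inhibition at or above 50% relative to wild type and mutant plate controls; inactive = inhibition below 50%.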

The assay can be described thus: inhibitors of Chlamydomonas gravitaxis, primary screen, whole organism, Chlamydomonas reinhardtii, WT vs cilia-less mutant, absorbance, 96-well (AID 463189).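 Also: 0% = wild type cc124 cells in DMSO and 100% = ciliumless bld1 mutant cells.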 As to conditions: OD600 absorbance, 2 days, at 10 µM, hits give high values.
As to `O=C(O)CNC(=O)C(CS)Cc1ccccc1` (centres undefined), the inhibition is -0.967%. For `Cc1ccccc1N1CCN(S(=O)(=O)C[C@]23CCC(CC2NC(=O)[C@@H](N)CCS(C)(=O)=O)C3(C)C)CC1` (some centres undefined), the inhibition was 3.4%. Consider `CC1CCN=C(N)S1` (centres undefined), for which the inhibition is 0.783%. With `CCN(CC)CCCCCCCCOC(=O)c1cc(OC)c(OC)c(OC)c1`, the inhibition is 24.5%.

Turning to `N=C(N)SCCc1cnc[nH]1`, the inhibition was 2%. As for `O=C(O)c1cc([N+](=O)[O-])ccc1NCCCc1ccccc1`, the figure is 9.38%; as for `Cc1nc2n(c(=O)c1CCN1CCC(c3noc4cc(F)ccc34)CC1)CCCC2`, 2.59%. Regarding `COc1cc(C(=O)OCCCN2CCCN(CCCOC(=O)c3cc(OC)c(OC)c(OC)c3)CC2)cc(OC)c1OC`, the inhibition was 9.83%. As to `O=S(=O)(c1cccc2c(Cl)cccc12)N1CCCNCC1`, the inhibition was 6.11%. As for `COc1cc2c(cc1O)CC[C@@H]1[C@@H]2CC[C@]2(C)[C@@H](O)CC[C@@H]12`, the figure is -5.37%; as for `CC(C(O)c1ccc(O)cc1)N1CCC(Cc2ccccc2)CC1` (centres undefined), 1.86%. Regarding `OC[C@H]1O[C@@H](n2cnc3c(Nc4ccccc4)ncnc32)C(O)[C@H]1O` (some centres undefined), the inhibition is -0.892%. Turning to `COc1ccc(-c2ccc(N)[n+](CCCC(=O)O)n2)cc1`, the inhibition is 7.29%.

As for `Nc1ncnc2c1ncn2[C@@H]1O[C@H](COP(=O)(O)OP(=O)(O)OP(=O)(O)OP(=O)(O)OC[C@@H]2O[C@H](n3cnc4c(N)ncnc43)C(O)[C@@H]2O)[C@H](O)C1O` (some centres undefined), the inhibition is 15%. As for `NS(=O)(=O)c1cc2c(cc1Cl)NC(C1CC3C=CC1C3)NS2(=O)=O` (centres undefined), the inhibition was -0.288%.

Turning to `Cc1cccc(C)c1NC(=O)C[N+](C)(C)C`, the inhibition is 7.92%. For the molecule `CC12C(=O)OC(=O)C1(C)C1CCC2O1` (centres undefined), the inhibition was -3.97%. Consider `CC(/C=C/c1cccc(Oc2ccc(F)cc2)c1)N(O)C(N)=O` (centres undefined), for which the inhibition is 4.78%. For the molecule `CC/C(=C(\c1ccccc1)c1ccc(OCCN(C)C)cc1)c1ccccc1`, the inhibition was 50.3% (active). In the case of `OC[C@H]1O[C@@H](n2cnc3cncnc32)[C@H](O)[C@@H]1O`, the inhibition was 6.38%. In the case of `CCCn1c(=O)c2[nH]c(-c3ccc(OCC(=O)Nc4ccc(C#N)cc4)cc3)nc2n(CCC)c1=O`, the inhibition was 4.77%.

On to `O=C(O)C1CCNCC1`, for which the inhibition is 4.95%. As to `Cn1c(=O)c2[nH]c(-c3ccccc3)nc2n(C)c1=O`, the inhibition was -0.378%. As for `CN1CCC[C@H]1c1cccnc1`, the figure is 0.862%.

For the molecule `CC(C)(C)NCC(O)c1ccc(O)c(CO)c1` (centres undefined), the inhibition is 2.6% and 2.52%.

As for `CN(CCOc1ccc(C[C@H](Nc2ccccc2C(=O)c2ccccc2)C(=O)O)cc1)c1ccccn1`, the inhibition is 1.04%. As for `CCCCCCCCCC(=O)NC(CN1CCOCC1)[C@H](O)c1ccccc1` (some centres undefined), the figure is -8.57%. Turning to `COc1ccc2c(c1)c(CC(=O)O)c(C)n2Cc1ccc(Cl)cc1`, the inhibition was -1.76%. Regarding `C[C@@H](NCCc1ccc(O)cc1)[C@@H](O)c1ccc(O)cc1`, the inhibition was 2.54%. As for `CN(C)S(=O)(=O)c1ccc2c(c1)/C(=C/c1cc3c([nH]1)CCCC3)C(=O)N2`, the inhibition is 4.39%. Consider `O=C(O)C1CN(CCCP(=O)(O)O)CCN1` (centres undefined), for which the inhibition was -0.924%. For `O=C1c2c(O)cc(O)cc2OC(c2ccc(O)c(O)c2)C1O` (centres undefined), the inhibition is -16.9%.

For the molecule `CSC(N)=NCCC[C@H](N)C(=O)O`, the inhibition was 9.75%. For the molecule `NCCC(=O)NCCc1cnc[nH]1`, the inhibition is 3.88%. With `NC1CONC1=O` (centres undefined), the inhibition was 8.19%. With `N=S(=O)(O)Cc1noc2ccccc12`, the inhibition was 4.33%.

Take `O=c1[nH]c2cc([N+](=O)[O-])c([N+](=O)[O-])cc2[nH]c1=O`: the inhibition was 5.09%. In the case of `Cn1c(=O)c2c(ncn2C)n(C)c1=O`, the inhibition is 1.74%.

As to `O=C1NC(O)=NC1(c1ccccc1)c1ccccc1`, the inhibition is -1.32%.

The inhibition is the drop in the measured response relative to a control, in per cent.
